aSyn 5UTR act = Activators via SNCA 5'UTR binding, MLPCN; alpha-synuclein 5'UTR reporter, activators screen; activity score, % (tested at 7.5 µM), hits read low; actives 7.1% (n = 300,000); in the data active = activity score below about -60%
Large screens that a line does not name were inactive. The list is a sample of the results.

S=C(c1ccc(-c2ccc(Cl)cc2)o1)N1CCCCC1	aSyn 5UTR act -150
CC(C)c1ccc(C(=O)NNC(=O)C2C3CCC(C3)C2C(=O)O)cc1 (stereo not given)	aSyn 5UTR act -115.3
CCOC(=O)c1ccc(NC(=O)COc2ccc(CNC3CCCCC3)cc2OC)cc1	aSyn 5UTR act -63
Cc1cccc(Nc2nc(-c3ccc(F)c(C)c3)cs2)n1	aSyn 5UTR act -249
COc1ccc(-n2nnnc2SCc2nc3ccccc3s2)cc1	aSyn 5UTR act -161
c1ccc2[nH]c(SCc3cn4cccnc4n3)nc2c1	aSyn 5UTR act -63
CS(=O)(=O)c1ccc(C(=O)Nc2ccc(-c3nc4ccccc4[nH]3)cc2)cc1	aSyn 5UTR act -67
COC(=O)c1sccc1NC(=O)c1ccc(OC)cc1OC	aSyn 5UTR act -98.2
COc1ccc2nc(NC(=O)CSCC(=O)Nc3cc(C)on3)sc2c1	aSyn 5UTR act -101
COc1ccc(CNC(=O)CN(c2cc(C)cc(C)c2)S(=O)(=O)c2c(C)[nH]c(=O)[nH]c2=O)cc1	aSyn 5UTR act -80.6
O=C(O)CCSc1nnc(-c2ccc3c(c2)OCO3)o1	none
COc1cccc2[nH]c3c(N4CCCC(C)C4)ncnc3c12 (stereo not given)	aSyn 5UTR act -143
CCOC(=O)C1(Cc2cccc(OC)c2)CCN(Cc2cccc(OCC)c2O)CC1	aSyn 5UTR act -68.9
O=C(CC(Nc1ccc(F)cc1)c1ccccc1)c1ccccc1 (stereo not given)	aSyn 5UTR act -89
Cc1ccc(-n2ncc3c(N4CCCC4)ncnc32)c(C)c1	aSyn 5UTR act -114
CCOC(=O)c1csc(NC(=O)c2cccs2)n1	aSyn 5UTR act -109
CC(=O)c1cccc(NC(=O)c2cc3nc(C)cc(C)n3n2)c1	aSyn 5UTR act -138.5
c1ccc(CNc2ncnc3c2cnn3-c2ccccc2)cc1	aSyn 5UTR act -256
COCC(C)NC(=O)c1cc(-c2cccc(OC)c2)on1 (stereo not given)	aSyn 5UTR act -133
COc1ccccc1Oc1ncnc2c1cnn2-c1ccccc1	aSyn 5UTR act -115.4
O=C(NNC(=O)c1ccccc1OCc1ccccc1)c1ccccc1F	aSyn 5UTR act -85
CCN(CC)C(=O)CCCSc1nnc(Nc2ccccc2F)s1	aSyn 5UTR act -75
Cc1noc(C)c1C(=O)Nc1nc2ccc(Cl)cc2s1	aSyn 5UTR act -82.5
CN(C)CCCNc1cc(-c2ccccc2)nc2cc(-c3cccc(F)c3)nn12	aSyn 5UTR act -62
Cc1ccc(-n2ncc3c(N4CCN(c5ccccc5)CC4)ncnc32)c(C)c1	aSyn 5UTR act -62
Cc1cccc(CN2C(=O)N/C(=C/c3ccc(C)s3)C2=O)c1	aSyn 5UTR act -88
Cc1cccc(-n2nc3c(c2NC(=O)C2CC2)CS(=O)(=O)C3)c1C	aSyn 5UTR act -85.1
O=C(Nc1nc(-c2cc(Cl)sc2Cl)cs1)c1ccccc1	aSyn 5UTR act -85
CC(=O)c1ccc(NC(=O)Nc2ccc([N+](=O)[O-])cc2)cc1	aSyn 5UTR act -148.0
CCn1nc(C)c(/C=N/NC(=O)c2c[nH]c3ccccc23)c1C	aSyn 5UTR act -175
Cc1ccc(NC(=O)Cn2nnc3ccccc32)cc1	aSyn 5UTR act -176.0
O=[N+]([O-])c1cccc(/C=N/N2CCN(c3ccccn3)CC2)c1	aSyn 5UTR act -99
COc1ccc(/C=C/c2ccc3c(Br)ccc(O)c3n2)cc1	aSyn 5UTR act -150.5
Nc1nc2ccc(NC(=O)c3ccco3)cc2s1	aSyn 5UTR act -116
COc1ccc(NC(=O)c2cccs2)c([N+](=O)[O-])c1	aSyn 5UTR act -161
CC(C)COc1ccc(C(=O)Nc2ccc(SC(F)F)cc2)cc1	aSyn 5UTR act -90
COc1ccc(C(=O)Nc2cc(C(=O)NCCc3ccccc3)ccc2Cl)cc1	aSyn 5UTR act -69
CCn1cc(C(=O)O)c(=O)c2cnc(N3CCN(C(=S)Nc4ccccc4Cl)CC3)nc21	aSyn 5UTR act -112
Cc1ccc(-c2nc3ccccc3[nH]2)cn1	aSyn 5UTR act -99
Cc1ccsc1/C=N/NC(=O)c1c[nH]c2ccccc12	aSyn 5UTR act -122
O=C(Nc1ccccc1)Nc1ccc2snnc2c1	aSyn 5UTR act -147
O=C(NC(=S)Nc1ccc(Cl)cn1)c1cccs1	aSyn 5UTR act -92.3
COc1ccc(/C=C2\SC(=O)N(CCCC(=O)Nc3ccc(C(=O)O)cc3)C2=O)cc1OC	none
COc1ccc2oc(=Nc3cc(F)ccc3F)c(C(N)=O)cc2c1	aSyn 5UTR act -176.0
COC(=O)CSc1nc(-c2ccccc2)cc(-c2ccco2)c1C#N	aSyn 5UTR act -64
COc1ccc(C(=O)c2ccc(N(C)C)cc2)c2ccccc12	none
O=C(CC(Nc1ccc(Cl)cc1)C(=O)O)c1ccccc1 (stereo not given)	aSyn 5UTR act -69
COc1cccc(Oc2ccc(C(F)(F)F)cc2N)c1	aSyn 5UTR act -104.2
Cc1c2c(nc3ccccc13)CCC(C(C)(C)C)C2 (stereo not given)	aSyn 5UTR act -116
C=CCSc1nn2c(=O)c3ccccc3nc2s1	aSyn 5UTR act -119
O=C(NC1CCC(O)CC1)c1ccc(-c2ccc(Cl)cc2)o1 (stereo not given)	aSyn 5UTR act -111.5
CC(=O)Nc1sc(N/N=C\c2ccccc2F)nc1-c1cccs1	aSyn 5UTR act -184
CC(=O)Nc1ccc(N=Cc2ccc(OCc3ccccc3)cc2)cc1	aSyn 5UTR act -129.5
CCc1ccc(N(C(=O)c2csnn2)C(C(=O)NC(C)(C)C)c2ccccn2)cc1 (stereo not given)	aSyn 5UTR act -102
COC(=O)c1ccc(NN=Nc2ccc(C)cc2)cc1	aSyn 5UTR act -173
C1=C(CCNc2ncnc3nc[nH]c23)CCCC1	aSyn 5UTR act -116.1
CN(C)CCn1c2ccccc2c2nc3ccc([N+](=O)[O-])cc3cc21	none
O=C(N/N=C1\CCCc2ccccc21)c1ccc([N+](=O)[O-])cc1	aSyn 5UTR act -82
CC(=O)Nc1ccc(NC(=O)c2ccco2)cc1	aSyn 5UTR act -71
CCCN1C(=O)c2cc(C(=O)NC3CCCCCC3)ccc2C1O (stereo not given)	aSyn 5UTR act -81.0
O=C(Nc1cccc(O)c1)c1cc(-c2ccc3c(c2)OCO3)on1	none
O=C(Nc1ccccc1O)c1c(O)c2c([nH]c1=O)CCCC2	aSyn 5UTR act -182.0
Fc1ccc(-c2csc(Nc3ccccn3)n2)c(F)c1	aSyn 5UTR act -101.5
Cc1cc(C)c(NN=c2c(=O)c3ccccc3c2=O)c(C)c1	aSyn 5UTR act -125
Cn1c(=O)c2c(nc(SCCN3CCOCC3)n2Cc2ccc(F)cc2)n(C)c1=O	aSyn 5UTR act -130
O=C(NC(=S)Nc1cccnc1Cl)c1ccco1	aSyn 5UTR act -61.9
O=C(Nc1ccc2ccccc2n1)Nc1cccs1	aSyn 5UTR act -62.4
CCOc1cc(C(=O)N/N=C/C(Br)=C/c2ccccc2)cc(OCC)c1OCC	none
CN1CCN(C(=O)c2ccc(-c3cccs3)s2)CC1	aSyn 5UTR act -98
CCN(CC)C(=O)c1cc2sc3ccccc3c2s1	aSyn 5UTR act -134
CC(=O)Nc1ccc(C(=O)Cn2nnc3ccccc3c2=O)cc1	aSyn 5UTR act -66
Cn1cnnc1Sc1ccc(/C=C/C(=O)c2ccc(O)cc2)cc1[N+](=O)[O-]	aSyn 5UTR act -110.8
O=C(c1nn2c(C(F)(F)F)cc(-c3cccs3)nc2c1Cl)N1CCCc2ccccc21	none
COc1ccc(/C=N/Nc2nnc(-c3ncc[nH]3)c3ccccc23)cc1	aSyn 5UTR act -203
CCCC(=O)Nc1nc(-c2ccc(Cl)s2)cs1	aSyn 5UTR act -114.1
CC(=O)c1ccc2c(c1)C1C=CCC1C(c1ccncc1)N2 (stereo not given)	aSyn 5UTR act -77
Cc1ccnc(N=Cc2nc(-c3ccccc3Br)oc2O)c1	aSyn 5UTR act -102.3
O=C(Nc1ccc2c(c1)CCCN2C(=O)c1ccco1)c1cc([N+](=O)[O-])ccc1Cl	aSyn 5UTR act -94.0
CCCSc1nnc(NC(=O)Nc2ccccc2)s1	aSyn 5UTR act -92
c1ccc(-c2n[nH]c(-c3ccccn3)n2)cc1	aSyn 5UTR act -114
O=C(CCCCCN1C(=O)c2cccc3cccc(c23)C1=O)NCc1cccnc1	none
